Source: PubChem BioAssay AID1159580 (chemical genetic matrix, 2015)
In all, about 5,500 compounds went through this assay and about 2,000 (36%) were called active. Roughly 18% stayed inconclusive and do not appear here. Rule as the data show it: active = normalized growth mostly below about 0.91 (no sharp cut-off); inconclusive = no clear call, values can overlap the other calls; inactive = mostly above about 0.92. Some of the results follow.

Assay: chemical genetic growth profiling, strain panel (AID 1159580);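 also: tested at 20 µM; growth read once vehicle control cultures reached saturation at 30 °C; 1 = growth at the plate median or of vehicle wells; lower values mean less growth of the strain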
Details: growth OD

Measured: normalized growth

CC1(C)C(=O)C=C[C@@]2(C)C1CC(=O)[C@@]1(C)C3=CC(=O)O[C@@H](c4ccoc4)[C@]3(C)CCC12 (some centres undefined)
inactive: S. cerevisiae deletion strains, locus YBR021W, strain FUR4, hits give low values 0.994 | S. cerevisiae deletion strains, locus YBR229C, strain ROT2, hits give low values 1 | S. cerevisiae deletion strains, locus YCL029C, strain bik1, hits give low values 0.994 | S. cerevisiae deletion strains, locus YDL035C, strain GPR1, hits give low values 1.02 | S. cerevisiae deletion strains, locus YDL074C, strain BRE1, hits give low values 1 | S. cerevisiae deletion strains, locus YDL101C, strain DUN1, hits give low values 0.997 | S. cerevisiae deletion strains, locus YDL185W, strain tfp1, hits give low values 1 | S. cerevisiae deletion strains, locus YDL192W, strain arf1, hits give low values 0.987 | S. cerevisiae deletion strains, locus YDR101C, strain arx1, hits give low values 0.988 | S. cerevisiae deletion strains, locus YDR162C, strain NBP2, hits give low values 1.01 | S. cerevisiae deletion strains, locus YDR318W, strain mcm21, hits give low values 0.993 | S. cerevisiae deletion strains, locus YDR388W, hits give low values 0.996 | S. cerevisiae deletion strains, locus YDR502C, strain sam2, hits give low values 0.983 | S. cerevisiae deletion strains, locus YER110C, hits give low values 0.989 | S. cerevisiae deletion strains, locus YER155C, strain BEM2, hits give low values 1.01 | S. cerevisiae deletion strains, locus YER167W, strain BCK2, hits give low values 1 | S. cerevisiae deletion strains, locus YGL078C, strain dbp3, hits give low values 0.999 | S. cerevisiae deletion strains, locus YGL086W, strain mad1, hits give low values 1.01 | S. cerevisiae deletion strains, locus YGL248W, strain PDE1, hits give low values 0.997 | S. cerevisiae deletion strains, locus YGR078C, strain PAC10, hits give low values 0.997 | S. cerevisiae deletion strains, locus YGR135W, strain pre9, hits give low values 0.993 | S. cerevisiae deletion strains, locus YGR229C, strain SMI1, hits give low values 1.01 | S. cerevisiae deletion strains, locus YGR252W, strain gcn5, hits give low values 0.939 | S. cerevisiae deletion strains, locus YHR079C, strain IRE1 (second series), hits give low values 0.988 | S. cerevisiae deletion strains, locus YHR094C, strain hxt1, hits give low values 0.991 | S. cerevisiae deletion strains, locus YHR129C, strain ARP1, hits give low values 0.998 | S. cerevisiae deletion strains, locus YHR200W, strain rpn10, hits give low values 0.99 | S. cerevisiae deletion strains, locus YIL066C, strain RNR3, hits give low values 1.01 | S. cerevisiae deletion strains, locus YIL073C, strain SPO22, hits give low values 1.04 | S. cerevisiae deletion strains, locus YIL125W, strain kgd1, hits give low values 0.991 | S. cerevisiae deletion strains, locus YIR030C, strain dcg1, hits give low values 0.996 | S. cerevisiae deletion strains, locus YJL095W, strain BCK1, hits give low values 0.988 | S. cerevisiae deletion strains, locus YJL134W, strain LCB3, hits give low values 1.01 | S. cerevisiae deletion strains, locus YJL168C, strain set2, hits give low values 0.998 | S. cerevisiae deletion strains, locus YJL187C, strain SWE1 (second series), hits give low values 0.996 | S. cerevisiae deletion strains, locus YJR043C, strain POL32, hits give low values 1.01 | S. cerevisiae deletion strains, locus YKL009W, strain mrt4, hits give low values 1.01 | S. cerevisiae deletion strains, locus YKL068W, hits give low values 1 | S. cerevisiae deletion strains, locus YKL085W, strain MDH1 (second series), hits give low values 0.998 | S. cerevisiae deletion strains, locus YKL085W, strain MDH1, hits give low values 0.998 | S. cerevisiae deletion strains, locus YKR001C, strain vps1, hits give low values 0.98 | S. cerevisiae deletion strains, locus YLR039C, strain RIC1, hits give low values 1.02 | S. cerevisiae deletion strains, locus YLR058C, strain SHM2, hits give low values 1 | S. cerevisiae deletion strains, locus YLR102C, strain apc9, hits give low values 0.994 | S. cerevisiae deletion strains, locus YLR262C, strain YPT6, hits give low values 1.04 | S. cerevisiae deletion strains, locus YLR268W, strain sec22, hits give low values 1 | S. cerevisiae deletion strains, locus YLR330W, strain CHS5, hits give low values 1 | S. cerevisiae deletion strains, locus YLR371W, strain rom2, hits give low values 0.988 | S. cerevisiae deletion strains, locus YLR418C, strain cdc73, hits give low values 0.985 | S. cerevisiae deletion strains, locus YML016C, strain PPZ1, hits give low values 1 | S. cerevisiae deletion strains, locus YML032C, strain rad52, hits give low values 0.998 | S. cerevisiae deletion strains, locus YML124C, strain tub3, hits give low values 0.996 | S. cerevisiae deletion strains, locus YMR078C, strain ctf18, hits give low values 1.01 | S. cerevisiae deletion strains, locus YMR223W, strain ubp8, hits give low values 0.983 | S. cerevisiae deletion strains, locus YMR263W, strain SAP30, hits give low values 0.998 | S. cerevisiae deletion strains, locus YMR307W, strain GAS1, hits give low values 0.98 | S. cerevisiae deletion strains, locus YNL067W, strain RPL9B, hits give low values 0.996 | S. cerevisiae deletion strains, locus YNL128W, strain TEP1, hits give low values 1.02 | S. cerevisiae deletion strains, locus YNL233W, strain BNI4, hits give low values 1.02 | S. cerevisiae deletion strains, locus YNL250W, strain rad50, hits give low values 1 | S. cerevisiae deletion strains, locus YNL271C, strain bni1, hits give low values 1 | S. cerevisiae deletion strains, locus YNL298W, strain CLA4, hits give low values 0.987 | S. cerevisiae deletion strains, locus YNL307C, strain MCK1, hits give low values 0.994 | S. cerevisiae deletion strains, locus YNR052C, strain pop2, hits give low values 0.979 | S. cerevisiae deletion strains, locus YOL012C, strain htz1 1.33 | S. cerevisiae deletion strains, locus YOL147C, strain pex11, hits give low values 0.992 | S. cerevisiae deletion strains, locus YOR061W, strain CKA2, hits give low values 1.01 | S. cerevisiae deletion strains, locus YOR069W, strain VPS5, hits give low values 0.999 | S. cerevisiae deletion strains, locus YOR136W, strain idh2, hits give low values 1.01 | S. cerevisiae deletion strains, locus YOR144C, strain elg1, hits give low values 0.99 | S. cerevisiae deletion strains, locus YOR184W, strain ser1, hits give low values 1.01 | S. cerevisiae deletion strains, locus YOR316C, strain cot1, hits give low values 0.992 | S. cerevisiae deletion strains, locus YPL241C, strain CIN2, hits give low values 1.01 | S. cerevisiae deletion strains, locus YPR119W, strain clb2, hits give low values 0.998 | S. cerevisiae deletion strains, locus YPR141C, strain kar3, hits give low values 1 | S. cerevisiae deletion strains, locus YPR163C, strain tif3, hits give low values 1 | S. cerevisiae deletion strains, locus YPR167C, strain met16, hits give low values 1 | S. cerevisiae deletion strains, strain wtn01, hits give low values 0.992 | S. cerevisiae strains, strain wild type, hits give low values 1.01
